Compound activity from PubChem.
An excerpt weighted towards active compounds, which were near 6.3% of everything screened.
PMK inhibit: blocks S. pneumoniae phosphomevalonate kinase. purified PMK, PK/LDH-coupled NADH absorbance 340 nm. inhibition, % at 10 µM. 0.49% of 65,000 active. AID 539;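 active = top-ranked compounds by inhibition in the single 10 µM screen, taking a fixed number of the strongest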;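 also: 0% = full reaction with DMSO carrier and 100% = background rate without enzyme reaction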
NADH enzymes: blocks coupling enzymes of NAD/NADH assays. 0.02% of 65,000 active. coupled PK/LDH NADH assays, four targets. IC50, µM (titrated, usually from 10 µM), for inactives: at the highest dose inhibition. AID 774;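 active = single-dose screening hits from any of four coupled enzyme assays that gave an IC50 when retested across doses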;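 also: the DPM-DC format reads NADH fluorescence rather than 340 nm absorbance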
DPM-DC inhibit: inhibitors of Streptococcus pneumoniae diphosphomevalonate decarboxylase. purified DPM-DC, PK/LDH coupled NADH fluorescence. calls only at 10 µM. 0.49% of 65,000 active. AID 556;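 active = the 320 compounds with the highest percent inhibition in the single-dose primary screen, excluding strongly autofluorescent ones, cut at about 32% in these data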;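 also: kinetic rate of NADH fluorescence loss reporting ADP formed by the decarboxylase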
Spn MK inh: blocks S. pneumoniae mevalonate kinase; inhibition, % at 10 µM; 0.48% of 65,000 active; purified MK, PK/LDH-coupled NADH absorbance 340 nm;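 active = ranked among the strongest by inhibition in the single 10 µM screen, a fixed top-ranked set picked for dose follow-up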
A340 absorber: absorbance at 340 nm; compound absorbance at 340 nm, fold over control; 65,000 tested, under 10 active; fold change at 10 µM;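 active = at 10 µM dose, initial 340 nm absorbance at least 2 fold that of control wells; inactive = change under 2 fold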;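 also: initial absorbance extrapolated from kinetic A340 decline of NADH oxidation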
Autofluor 339: intrinsic fluorescence of library compounds, ex339/em460 – biochemical, MLSMR library, data from DPM-DC assay, artefact control, profiling panel; compound autofluorescence, ex339/em460 nm, NADH buffer; stronger effect = higher value; 1 = no-compound wells, NADH background; fluorescence fold increase at 10 µM; 5.5% of 65,000 active;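 active = at 10 µM, mean starting fluorescence two-fold or more over control wells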;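 also: signal is the first read of a kinetic run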
The depositor's hits bear a star; i = inactive; . = not tested or not shown; + = active, no number.

SMILES	PMK inhibit	NADH enzymes	DPM-DC inhibit	Spn MK inh	A340 absorber	Autofluor 339
CCOc1ccc(-c2nc(C#N)c(NCC(C)C)o2)cc1	9	5%	.	0	1	2.4*
Cc1nc2c3c(-c4ccccc4)c(-c4ccccc4)oc3ncn2n1	15	5%	i	0	1	2
COC(=O)c1[nH]c2cccc(OC)c2c1NC(=O)CCN1CCN(c2cccc(Cl)c2)CC1	13	12%	i	9	1	2.6*
CCC(=O)N1CCc2cc(Br)cc(S(=O)(=O)NCCN3CCCCC3C)c21 (configuration not stated)	0	2%	i	6	1	1.1
Cc1noc(C)c1COC(=O)c1ccc(-c2nc3ccccc3s2)s1	1	1%	i	2	1.1	4*
O=S(=O)(Nc1cccc2ncccc12)c1cccs1	16	6%	+	0	0.99	1.1
CC(=O)N1CSCC1C(=O)N1CCN(c2ccc(N3CCOCC3)nn2)CC1 (configuration not stated)	13	12%	.	10	0.99	2.1*
COc1cccc(CNC(=O)C2CCCN(S(C)(=O)=O)C2)c1 (configuration not stated)	0	3%	i	8	1	1.1
Cc1cccn2c(=O)c3cc(C(N)=S)c(=N)n(CCCOC(C)C)c3nc12	2	2%	i	0	1	2*
O=C(CSc1nc2ccccc2c(=O)n1Cc1ccco1)c1ccccc1	10	5%	i	6	0.98	1.1
O=C(Cc1cccs1)Nc1ccc(N2CCOCC2)cc1	0	2%	i	5	1	1.1
CC1CC(C)CN(c2oc(-c3ccccc3Cl)nc2C#N)C1 (configuration not stated)	0	3%	.	5	1.1	3.2*
O=C1c2ccccc2NC(c2cccc(F)c2)N1Cc1ccco1 (configuration not stated)	4	5%	.	6	0.99	3*
COc1ccc(C2C3=C(CCCC3=O)Nc3nc4ccccc4n32)cc1OC (configuration not stated)	6	8%	.	10	1.2	3*
COC(=O)C1=CN(C(C)C)C=C(C(=O)OC)C1c1cc2c(cc1Br)OCO2	4	5%	i	7	1	2*
O=C1c2ccccc2C(=O)N1CNc1ccccc1	13	2%	i	4	0.99	1.1
NC(=O)C1CCCN(C(=O)Nc2cccc3ccccc23)C1 (configuration not stated)	0	4%	i	4	1.1	2.3*
COc1ccc(OC)c(NC2c3ncccc3C(=O)N2Cc2ccco2)c1 (configuration not stated)	17	14%	i	26	1.1	1.1
N#Cc1nc(Cc2cccc3ccccc23)oc1N1CCCCC1	0	1%	i	4	1	1.1
N=c1c(C(=O)NCc2ccco2)cc2c(=O)n3ccccc3nc2n1Cc1ccc(Cl)cc1	5	7%	i	6	1.1	2.5*
CC(OC(=O)c1ccc2ccccc2n1)C(=O)Nc1ccc(N2CCOCC2)cc1 (configuration not stated)	14	5%	i	0	1	1.1
COc1ccc(C(=O)c2coc3ccc(O)c(CN4CCCCC4)c23)cc1	6	1%	i	6	1	1
O=C(Nc1ccc(N2CCCCC2)cc1)c1cccnc1	8	17%	+	2	1.1	1.1
O=C(NCCc1ccccc1)C1CCCN(C(=O)NC2CCCCC2)C1 (configuration not stated)	3	1%	i	1	0.99	1.1
Cc1cc(C)n(-c2ncnc3sc4c(c23)CCCC4)n1	16	5%	i	0	1	2.3*
SMILES	PMK inhibit	NADH enzymes	DPM-DC inhibit	Spn MK inh	A340 absorber	Autofluor 339
CC1CCc2c(sc(NC(=O)c3noc4c3CCCC4)c2C(N)=O)C1 (configuration not stated)	0	3%	.	6	1.1	4.8*
CC1=C(C(=O)N2CCOCC2)C(c2ccccc2F)C2=C(CCCC2=O)N1 (configuration not stated)	7	4%	.	6	1.1	2.9*
O=C1CN(C(=O)COC(=O)C2=COCCO2)c2ccccc2N1	23	26%	i	56*	1	1.1
N=c1c2c(-c3ccccc3)c(-c3ccccc3)oc2ncn1CCCN1CCOCC1	12	11%	i	12	1.1	1.5
COC(=O)c1[nH]cnc1C(=O)c1ccccc1	1	3%	i	8	1	1.1
Cc1nc2c(=O)n(C)c(=O)[nH]c2n1Cc1ccccc1	9	4%	i	0	0.99	1.4
Cc1cccn2c(=O)c3cc(C(=O)NCCN4CCOCC4)c(=N)n(CCc4ccccc4)c3nc12	0	0%	.	0	1.1	2.3*
CSc1nc2nc(C)cc(-c3ccccc3)n2n1	1	7%	i	10	1	1.7
CC(=O)C1=C(C)NC(C)=C(C(C)=O)C1c1cccs1	1	1%	i	0	1	1
Fc1ccc2[nH]c3c(N4CCN(C5CCCCC5)CC4)ncnc3c2c1	2	3%	.	3	1.1	2.3*
CC(C)(NC(=O)N1CCCC1)c1cccc(C(C)(C)NC(=O)N2CCCC2)c1	16	3%	i	6	1	1.1
CC(=O)Nc1cc2nn(-c3ccccc3)nc2cc1Cl	0	6%	.	11	1.1	2.3*
CCCCC(CC)C(=O)Nc1ccccc1C(=O)NC(C)C (configuration not stated)	3	3%	i	5	1	1.1
COc1ccc(C(=O)N2CCc3cc(OC)c(OC)cc3C2)cc1OC	6	3%	i	4	1.1	1.1
CCC(C(=O)NC1CCCC1)N(C(=O)Cn1nnc(-c2ccc(C)o2)n1)C(C)(C)C (configuration not stated)	13	5%	i	3	1	1.1
Cc1cc(N2CCN(C)CC2)nc2ccc(NC(=O)CCC(=O)NCc3ccco3)cc12	6	13%	i	7	1.1	3.5*
CCC(C)NC(=O)CSc1nc2ccc(N3CCOCC3)cc2c(=O)n1CCc1ccccc1 (configuration not stated)	11	10%	i	10	0.99	2.3*
Cc1nc2nc(-c3cccnc3)nn2c(C)c1Cl	9	2%	i	8	1	1
COc1ccccc1Oc1c(C)oc2cc(OC(=O)c3ccco3)ccc2c1=O	8	12%	i	8	1	2.6*
Cc1ccc(S(=O)(=O)c2c(N)n(Cc3ccco3)c3nc4ccccc4nc23)cc1	0	6%	.	12	1.1	2.2*
CC(C)c1nnc(NC(=O)c2cccs2)s1	4	3%	i	6	1.1	1
O=C(CN1C(=O)C2C3C=CC(C3)C2C1=O)N1CC(=O)N(CCc2ccccc2)C(=O)C1 (configuration not stated)	13	5%	i	2	0.99	1.1
